# Source: PubChem BioAssay (NCATS)
# Results filed as inconclusive are left out. A call without a number means that no potency is given here. The source made the active and inactive calls. Calls come from the whole dose curve.
# Molecular target: Nucleoprotein (Lymphocytic choriomeningitis virus (strain Armstrong)) (UniProt P09992)
# Assay: qHTS for Inhibitors of the Functional Ribonucleoprotein Complex (vRNP) of Lymphocytic Choriomeningitis Arenaviruses (LCMV): LCMV Primary Screen - GLuc reporter signal (AID 1347086); note: nearly all actives have a fitted effect of over 70% in size
# Conditions: LCMV minigenome vRNP cell assay, Gaussia luciferase reporter; series mostly up to 57.5 µM
# Nucleoprotein (Lymphocytic choriomeningitis virus (strain Armstrong)), sequence (P09992 whole entry, looked up): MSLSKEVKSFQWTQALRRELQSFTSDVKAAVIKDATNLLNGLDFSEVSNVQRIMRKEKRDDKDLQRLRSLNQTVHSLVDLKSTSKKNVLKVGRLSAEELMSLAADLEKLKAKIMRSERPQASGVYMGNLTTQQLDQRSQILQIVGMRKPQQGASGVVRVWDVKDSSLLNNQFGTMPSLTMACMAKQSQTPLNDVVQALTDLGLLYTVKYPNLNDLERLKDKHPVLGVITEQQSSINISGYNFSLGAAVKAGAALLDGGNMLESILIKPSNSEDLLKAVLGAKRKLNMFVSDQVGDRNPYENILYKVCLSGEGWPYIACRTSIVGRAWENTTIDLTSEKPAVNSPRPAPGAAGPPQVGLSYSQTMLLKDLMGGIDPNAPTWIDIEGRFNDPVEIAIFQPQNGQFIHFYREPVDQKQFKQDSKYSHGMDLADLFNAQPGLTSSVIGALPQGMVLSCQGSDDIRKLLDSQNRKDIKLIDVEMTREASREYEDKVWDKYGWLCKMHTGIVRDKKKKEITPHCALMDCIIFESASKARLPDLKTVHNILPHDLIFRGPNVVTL
SMILES,Potency,"activity change, negative = inhibition"
Nc1nc(Cl)nc2c1ncn2[C@@H]1O[C@H](CO)[C@@H](O)[C@H]1F,inactive,–
COc1ccc([C@H]2c3cc(OC)c(OC)cc3C[C@@H](C)[C@@H]2C)cc1OC,inactive,–
O=C(Nc1ccccc1Br)N[C@@H]1CCN(c2ccc(C(F)(F)F)cn2)C1,inactive,–
Cc1cnc(C)c(C)n1,inactive,–
CCOC(=O)c1cccc(C(=O)OCC)n1,inactive,–
O=C(NC(Cc1ccccc1)C(=O)O)c1ccccc1 (stereo not drawn),inactive,–
COc1cc(C)cc(C(=O)O)c1C1=C(O)c2cccc(O)c2C(=O)C1=O,inactive,–
O=C(NCO)c1cccnc1,inactive,–
C/C=C/c1cc(OC)c2c(c1)[C@H](C)[C@@H](c1ccc(O)c(OC)c1)O2,inactive,–
COC(=O)c1ccccc1OC,inactive,–
CC(C)(O)[C@H](O)COc1c2occc2cc2ccc(=O)oc12,inactive,–
C[C@H]1[C@H](C)CC[C@]2(C)CC[C@]3(C)C(=CC(=O)C4[C@@]5(C)CC[C@H](O)C(C)(C)C5CC[C@]43C)[C@H]12 (stereo partly drawn),inactive,–
Cc1csc(NC(=O)c2sc3nc4c(c(C(F)(F)F)c3c2N)CCC4)n1,inactive,–
C[C@]12C=CC(=O)N[C@@H]1CC[C@H]1[C@H]3CC[C@@H](C(=O)Nc4cc(C(F)(F)F)ccc4C(F)(F)F)[C@@]3(C)CC[C@@H]12,inactive,–
S=C(NCc1ccccc1)NCc1ccccc1,inactive,–
CCCCC[C@H](O)/C=C/C=C/C/C=C\CCCC(=O)O,–,8.09% [at 0.757 µM] (inactive)
COC(=O)c1c(C)cc(O)c(C=O)c1O,inactive,–
O=C(c1ccccc1)N1CCCCC1,inactive,–
